Data as given in the supplement of paper PMC8183993.
Structures can show the parent of a compound that is named as a salt. ± gives the standard deviation of the averaged measurements. Whole data set: some 3,100 compounds, median “mean cytoplasmic OPP incorporation (global translation) relative to DMSO” near 100, cut for the lowest 2% near 56. The full list was thinned out, with the lowest values kept by preference.

These molecules were tested on U2OS (assay: mean cytoplasmic OPP incorporation (global translation) relative to DMSO (% of DMSO); higher = more protein synthesis). Details: 10 µM; 24 h.
Protocol: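 Primary image-based screen in U2OS cells: compounds at 10 uM for 24 h, then a 1 h o-propargyl-puromycin (OPP) pulse, click labelling, and high-throughput microscopy. Mean cytoplasmic OPP intensity and nuclei count were normalised to DMSO wells within each plate (DMSO = 100) and averaged over triplicate plates.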
For `C[C@]12CC[C@H](O)C[C@@H]1CC[C@@H]1[C@@H]2CC[C@]2(C)C(=O)CC[C@@H]12`, the “mean cytoplasmic OPP incorporation” value was 95.2. `C[C@]12CC[C@@H](O)C[C@H]1CC[C@@H]1[C@@H]2CC[C@]2(C)C(=O)CC[C@@H]12` [3-alpha-Hydroxy-5-beta-androstan-17-one] was tested, and the “mean cytoplasmic OPP incorporation” value was 89.8. With `C[C@]12CC[C@H](O)C[C@@H]1CC[C@@H]1[C@@H]2CC[C@]2(C)C(=O)CC[C@@H]12` [Epiandrosterone] the “mean cytoplasmic OPP incorporation” value was 90.1. For `C[C@]12CC[C@H](O)C[C@H]1CC[C@@H]1[C@@H]2CC[C@]2(C)[C@@H](C3=CC(=O)OC3)CC[C@]12O` [Digitoxigenin], the “mean cytoplasmic OPP incorporation” value was 26.3. With `CC(=O)O[C@H]1C[C@H](O[C@H]2[C@@H](O)C[C@H](O[C@H]3[C@@H](O)C[C@H](O[C@H]4CC[C@@]5(C)[C@H](CC[C@@H]6[C@@H]5C[C@@H](O)[C@]5(C)[C@@H](C7=CC(=O)OC7)CC[C@]65O)C4)O[C@@H]3C)O[C@@H]2C)O[C@H](C)[C@H]1O[C@@H]1O[C@H](CO)[C@@H](O)[C@H](O)[C@H]1O` [Lanatoside C] the “mean cytoplasmic OPP incorporation” value was 27.8. With `CC(=O)[C@H]1CC[C@H]2[C@@H]3CC[C@H]4C[C@H](O)CC[C@]4(C)[C@H]3C(=O)C[C@]12C` [Alfaxalone] the “mean cytoplasmic OPP incorporation” value was 102. In the case of `C[C@]12CC[C@H](O)C[C@H]1CC[C@@H]1[C@@H]2C[C@@H](O)[C@]2(C)[C@@H](C3=CC(=O)OC3)CC[C@]12O` [Digoxigenin], the “mean cytoplasmic OPP incorporation” value is reported as 32. With `C[C@]12CC[C@@H](O)C[C@@H]1CC[C@@H]1[C@@H]2CC[C@]2(C)C(=O)CC[C@@H]12` [Androsterone] the “mean cytoplasmic OPP incorporation” value was 97.1. With `CN(C)CCN(C)CCc1ccc(Cl)c(Cl)c1` [BD 1047 dihydrobromide] the “mean cytoplasmic OPP incorporation” value was 105. `CN(C(=O)Cc1ccc(Cl)c(Cl)c1)[C@H](CN1CCCC1)c1ccccc1` [ICI-199,441 hydrochloride] was tested, and the “mean cytoplasmic OPP incorporation” value was 111. For `CCCN(CCC)[C@@H]1CCc2c(OC)cccc2[C@@H]1C` [(+)-UH 232 maleate], the “mean cytoplasmic OPP incorporation” value was 102. `NC(C(=O)O)c1nn[nH]n1` (racemic) [(RS)-(Tetrazol-5-yl)glycine] was tested, and the “mean cytoplasmic OPP incorporation” value was 102. In the case of `CC1(C)[C@@H](O)C[C@H]2[C@](C)(O)[C@@H]3CC[C@@H]4[C@@H](O)[C@@]3(C[C@@H](O)[C@@]21O)C[C@@]4(C)O` [Grayanotoxin III], the “mean cytoplasmic OPP incorporation” value is reported as 102. In the case of `Clc1ccc(C2=CCCC3CCC2N3)cn1` (stereo unspecified) [UB 165 fumarate], the “mean cytoplasmic OPP incorporation” value is reported as 97.7. With `CCC(Oc1ccc(Cl)cc1)C(=O)OC1C[C@H]2CC[C@@H](C1)N2C` (stereo partly specified) [SM-21 maleate] the “mean cytoplasmic OPP incorporation” value was 106. In the case of `N=C(NCc1ccc(Cl)cc1)SCCCc1c[nH]cn1` [Clobenpropit dihydrobromide], the “mean cytoplasmic OPP incorporation” value is reported as 95.4. `CC(N)Cc1cnc[nH]1` (stereo unspecified) was tested, and the “mean cytoplasmic OPP incorporation” value was 101. `C=CCN1CC[C@]2(C)c3cc(O)ccc3C[C@H]1C2C` (single isomer, unassigned; (+)) was tested, and the “mean cytoplasmic OPP incorporation” value was 105. With `COc1ccc(C(=O)O[C@H]2CC[C@@]3(C)[C@@H]4CC[C@H]5[C@]6(O)C[C@H](O)[C@@]7(O)[C@@H](CN8C[C@@H](C)CC[C@H]8[C@@]7(C)O)[C@]6(O)C[C@@]53O[C@]24O)cc1OC` [Veratridine] the “mean cytoplasmic OPP incorporation” value was 108. In the case of `COc1ccc2[nH]cc(C3=CCNCC3)c2c1`, the “mean cytoplasmic OPP incorporation” value is reported as 101. In the case of `CC(C)(Cc1c[nH]c2ccc(Cl)cc12)NCCOc1ccccc1OCC1CC1`, the “mean cytoplasmic OPP incorporation” value is reported as 55.1. For `Cn1cc(C(=O)C(=O)N[C@H]2CN3CCC2CC3)c2ccccc21`, the “mean cytoplasmic OPP incorporation” value was 99.4. `OC(Cc1ccncc1)C(Cl)(Cl)Cl` (stereo unspecified) was tested, and the “mean cytoplasmic OPP incorporation” value was 104. In the case of `C=C(C)CN1CC[C@@]23c4c5ccc(O)c4O[C@H]2c2[nH]c4ccccc4c2C[C@]3(O)C1C5` [SDM25N hydrochloride], the “mean cytoplasmic OPP incorporation” value is reported as 95.8. In the case of `O=Cc1cn(Cc2ccc(Cl)cc2)c2ccccc12` [Oncrasin 1], the “mean cytoplasmic OPP incorporation” value is reported as 83.4. `CN1C(=O)[C@]23CC4=CC=C[C@H](O)[C@H]4N2C(=O)[C@@]1(CO)SS3` [Gliotoxin] was tested, and the “mean cytoplasmic OPP incorporation” value was 33.6. In the case of `CCC[C@@H]1CC2=CC(=O)CC[C@]2(C)[C@H]2CC[C@@]3(C)[C@@H](CC[C@@]3(O)CCC(=O)O)[C@H]12`, the “mean cytoplasmic OPP incorporation” value is reported as 96.1. With `Oc1ccc2c3c1O[C@H]1c4c(c5ccccc5n4Cc4ccccc4)C[C@@]4(O)C(C2)N(CC2CC2)CC[C@]314` [N-Benzylnaltrindole hydrochloride] the “mean cytoplasmic OPP incorporation” value was 111. In the case of `Cc1nc(N)sc1CCN` [Amthamine dihydrobromide], the “mean cytoplasmic OPP incorporation” value is reported as 107. In the case of `C[C@@H]1O[C@@H](O[C@H]2C[C@@H](O)[C@]3(CO)[C@H]4[C@H](O)C[C@]5(C)[C@@H](C6=CC(=O)OC6)CC[C@]5(O)[C@@H]4CC[C@]3(O)C2)[C@H](O)[C@H](O)[C@H]1O` [Ouabain], the “mean cytoplasmic OPP incorporation” value is reported as 47 ± 1.8. In the case of `Cc1ncc(CN2CC=C(c3ccccc3)CC2)c(N)n1`, the “mean cytoplasmic OPP incorporation” value is reported as 101. For `CC(CN)CC(=O)O` (stereo unspecified) [3-Methyl-GABA], the “mean cytoplasmic OPP incorporation” value was 102. For `CC1(C)[C@H](C(=O)O[C@H](C#N)c2cccc(Oc3ccccc3)c2)[C@@H]1C=C(Br)Br` [Deltamethrin], the “mean cytoplasmic OPP incorporation” value was 101. In the case of `O=C1NC(=O)c2c1c1c3ccccc3n3c1c1c2c2ccccc2n1[C@H]1CC[C@@H]3O1`, the “mean cytoplasmic OPP incorporation” value is reported as 91.2. `O=C(O)C1=CCCN(CCOC(c2ccc(C(F)(F)F)cc2)c2ccc(C(F)(F)F)cc2)C1` [CI 966 hydrochloride] was tested, and the “mean cytoplasmic OPP incorporation” value was 97.6. With `COc1cc(N)c(Cl)cc1C(=O)NC1CN2CCC1CC2` (stereo unspecified) [Zacopride hydrochloride] the “mean cytoplasmic OPP incorporation” value was 104. `C[CH2][Hg][S]c1ccccc1C(=O)[O-].[Na+]` [Thimerosal] was tested, and the “mean cytoplasmic OPP incorporation” value was 15.5. For `O=C(O)/C=C/CO` [trans-4-Hydroxycrotonic acid], the “mean cytoplasmic OPP incorporation” value was 105. In the case of `C[C@@H]1C[C@@H]([C@H](O)CC2CC(=O)NC(=O)C2)C(=O)[C@@H](C)C1` [Cycloheximide], the “mean cytoplasmic OPP incorporation” value is reported as 52.1 ± 35. With `CC[N+](CC)(CCCNC1=CC(=O)C(NCCC[N+](CC)(CC)Cc2ccccc2)=CC1=O)Cc1ccccc1` [Benzoquinonium dibromide] the “mean cytoplasmic OPP incorporation” value was 101. With `O=C1CSC(c2ccccc2Cl)c2cc(Cl)ccc2N1` (stereo unspecified) the “mean cytoplasmic OPP incorporation” value was 101. `CCOC(=O)c1ncn2c1CN(C)C(=O)c1cc(N=[N+]=[N-])ccc1-2` was tested, and the “mean cytoplasmic OPP incorporation” value was 91.9. For `Cn1c2c(c3ccccc31)CCNCC2`, the “mean cytoplasmic OPP incorporation” value was 97.4. In the case of `Fc1ccc(C(OCCN2CCN(C/C=C/c3ccccc3)CC2)c2ccc(F)cc2)cc1`, the “mean cytoplasmic OPP incorporation” value is reported as 102. For `CCCOc1ccc2[nH]cc(C3=CCNCC3)c2n1`, the “mean cytoplasmic OPP incorporation” value was 103. In the case of `C[C@@H]1CC[C@@]2(OC1)O[C@H]1C[C@H]3[C@@H]4CC=C5C[C@@H](O[C@@H]6O[C@H](CO)[C@@H](O[C@@H]7O[C@@H](C)[C@H](O)[C@@H](O)[C@H]7O)[C@H](O)[C@H]6O[C@@H]6O[C@@H](C)[C@H](O)[C@@H](O)[C@H]6O)CC[C@]5(C)[C@H]4CC[C@]3(C)[C@H]1[C@@H]2C` [Dioscin (Collettiside III)], the “mean cytoplasmic OPP incorporation” value is reported as 50.2. For `CC(=O)O[C@H]1CC[C@@]2(C)C(=CC[C@@H]3[C@@H]2CC[C@]2(C)C(=O)CC[C@@H]32)C1` [Dehydroisoandosterone 3-acetate], the “mean cytoplasmic OPP incorporation” value was 83.5. For `C=CCN1C[C@H](C)N([C@H](c2ccc(C(=O)N(CC)CC)cc2)c2cccc(O)c2)C[C@H]1C`, the “mean cytoplasmic OPP incorporation” value was 111. With `O=C1CC[C@@]2(O)[C@H]3Cc4ccc(O)c5c4[C@@]2(CCN3CC2CC2)[C@H]1O5` [Naltrexone hydrochloride dihydrate] the “mean cytoplasmic OPP incorporation” value was 108. `O=C1/C(=C/c2ccccc2)C[C@@]2(O)[C@H]3Cc4ccc(O)c5c4[C@@]2(CCN3CC2CC2)[C@H]1O5` [BNTX maleate] was tested, and the “mean cytoplasmic OPP incorporation” value was 34.8. In the case of `Oc1ccc2c3c1O[C@H]1c4[nH]c5c(c4C[C@@]4(O)[C@@H](C2)N(CC2CC2)CC[C@]314)C[C@@]1(O)[C@H]2Cc3ccc(O)c4c3[C@@]1(CCN2CC1CC1)[C@H]5O4` [nor-Binaltorphimine dihydrochloride], the “mean cytoplasmic OPP incorporation” value is reported as 102. In the case of `NCC(CS(=O)(=O)O)c1ccc(Cl)cc1` (stereo unspecified) [Saclofen], the “mean cytoplasmic OPP incorporation” value is reported as 104. For `C[C@@H]1O[C@@H](O[C@@H]2C=C3CC[C@@H]4[C@H](CC[C@]5(C)[C@@H](c6ccc(=O)oc6)CC[C@]45O)[C@@]3(C)CC2)[C@H](O)[C@H](O)[C@H]1O` [Proscillaridin A], the “mean cytoplasmic OPP incorporation” value was 17.5. With `Cc1ccc2cc3c(ccc4ccccc43)c3c2c1CC3` [3-Methylcholanthrene] the “mean cytoplasmic OPP incorporation” value was 114. With `O=C(O)CCC(CP(=O)(O)O)C(=O)O` (stereo unspecified) [PMPA (NAALADase inhibitor)] the “mean cytoplasmic OPP incorporation” value was 105. In the case of `CCOc1cncc(/C=C/CCNC)c1` [TC 2559 difumarate], the “mean cytoplasmic OPP incorporation” value is reported as 97.5.
